# Measured values as given in PubChem BioAssay AID2284110 (EPA ToxCast).
# Records with an inconclusive call do not appear. The source made the active and inactive calls. How the source made its calls: active means hit-call score of the fitted dose curve at least 0.9, where 1 is the maximum; inconclusive means response in the unintended direction; inactive means score below 0.9.
# Target: human Adrenoceptor Receptor alpha1A Antagonism, conducted at France lab site, ADRA1A (gene 148) (UniProt P35348)
# Test: ERF_FR_GPCR_hADRA1A: Eurofins (ERF) G Protein-Coupled Receptor (GPCR) Radioligand Binding LeadHunter Assay for human Adrenoceptor Receptor alpha1A Antagonism, conducted at France lab site
# Protocol: ERF_FR_GPCR_hADRA1A is a biochemical, single-readout assay that uses extracted gene-proteins in a cell-free assay. Measurements were taken 1 hour after chemical dosing in a 96-well plate. See alpha1A Human Adrenoceptor GPCR Binding (Antagonist Radioligand) Assay, Cerep.ERF_FR_GPCR_hADRA1A is an assay component calculated from the ERF_FR_GPCR_hADRA1A assay. It is designed to measure radioligand binding using a type of binding reporter as detected by scintillation counting with radiometry technology.Data from the assay component ERF_FR_GPCR_hADRA1A was analyzed at the assay endpoint, ERF_FR_GPCR_hADRA1A, in the positive analysis fitting direction relative to DMSO as the negative control and baseline of activity. Using a type of binding reporter, loss-of-signal activity can be used to understand changes in binding as they relate to gene ADRA1A. To generalize the intended target to other relatable targets, this assay endpoint is annotated to the gpcr intended target family, where the subfamily is adrenoceptor.
# Human cells are incubated for 60 minutes in room temprature, using [3H]prazosin ligand at 0.1 Kd (nM) with WB-4101 control inhibitor.Test Sample Requirements: Minimum for 1) Screen: 60 ul of 10 mM stock -OR- 1 mg (pre-weighed) for […] uM final testing. 2) Dose Response: 90 ul of 10 mM stock -OR- 1 mg (pre-weighed) for a top concentration at 10 uM.
# Chain of human Adrenoceptor Receptor alpha1A Antagonism, conducted at France lab site, ADRA1A (gene 148) (P35348 whole entry, looked up): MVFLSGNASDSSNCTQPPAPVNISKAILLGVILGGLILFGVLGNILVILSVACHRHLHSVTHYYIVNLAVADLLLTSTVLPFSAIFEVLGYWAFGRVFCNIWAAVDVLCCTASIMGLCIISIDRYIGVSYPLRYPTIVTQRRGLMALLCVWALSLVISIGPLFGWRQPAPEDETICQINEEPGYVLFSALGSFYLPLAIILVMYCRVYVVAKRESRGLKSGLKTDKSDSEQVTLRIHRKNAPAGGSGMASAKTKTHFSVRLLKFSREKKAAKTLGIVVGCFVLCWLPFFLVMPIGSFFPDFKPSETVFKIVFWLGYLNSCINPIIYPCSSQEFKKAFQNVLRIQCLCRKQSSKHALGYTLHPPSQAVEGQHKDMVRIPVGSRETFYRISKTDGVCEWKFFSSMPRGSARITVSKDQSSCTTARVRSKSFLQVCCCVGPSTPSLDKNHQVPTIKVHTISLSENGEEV
row,SMILES,AC50
1,COc1cc(/C=C/C(=O)CC(=O)/C=C/c2ccc(O)c(OC)c2)ccc1O,258 nM (active)
2,O=C(/C=C/c1ccc(O)cc1)CC(=O)/C=C/c1ccc(O)cc1,205 nM (active)
